In PubChem BioAssay AID720488 (Milwaukee Institute for Drug Discovery, 2013):
The campaign covered roughly 16,000 compounds. About 960 (6%) were called active. This is one part of a sample in which actives are shown more often than they occur. Unmarked numbers belong to inactive results.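 Rule for the calls: active = compound fluorescence over control fluorescence at most 0.8, a quencher, or at least a set upper limit, an enhancer; inactive = ratio between 0.8 and the set upper limit.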

experiment: Cy5 fluorescence quenchers or enhancers, artefact control for HCV NS3 helicase inhibitor project, biochemical, ChemBridge library, Cy5 readout (AID 720488); conditions: Cy5-dT15 DNA with NS3h, at 100 µM, actives lie on both sides, signal over control mean, under 1 quenches

Question: With COc1cc(C=C2C(=O)NC(=O)NC2=O)ccc1OCCOc1ccc([N+](=O)[O-])cc1 as the molecule, how does the fluorescence interference ratio read?
Answer: The fluorescence interference ratio was 0.699 (active).

Question: With O=C1c2ccccc2C(=O)c2c1cccc2N1CCN(CCO)CC1 as the molecule, how does the fluorescence interference ratio read?
Answer: Its fluorescence interference ratio is 1.22 (active).

Question: Which fluorescence interference ratio does the source give for COc1ccc(C2CC(C(F)(F)F)n3nc(C(=O)N4CCN(c5ccc(F)cc5)CC4)c(Cl)c3N2)cc1 (stereo unspecified) here?
Answer: Its fluorescence interference ratio is 0.951.

Question: With Cc1ccc(OCC(=O)NC(C)C)cc1 as the molecule, how does the fluorescence interference ratio read?
Answer: Its fluorescence interference ratio is 1.11.

Question: With COc1ccccc1NC(=O)c1cc(Nc2ccccc2)nc2ccccc12 as the molecule, how does the fluorescence interference ratio read?
Answer: Its fluorescence interference ratio is 1.05.

Question: With O=C(NC(=S)Nc1ccc2oc(-c3cccnc3)nc2c1)c1ccc(Cl)cc1 as the molecule, how does the fluorescence interference ratio read?
Answer: Its fluorescence interference ratio is 0.998.

Question: Which fluorescence interference ratio does the source give for Cc1ccc(NC(=O)c2cccc(C(=O)Nc3ccc(C)cc3)n2)cc1 here?
Answer: The fluorescence interference ratio was 0.981.

Question: With CCN(CC)c1ccc(N2C(=O)/C(=C/c3ccc4c(c3)OCO4)SC2=S)cc1 as the molecule, how does the fluorescence interference ratio read?
Answer: Its fluorescence interference ratio is 1.12.

Question: For COc1ccc(N2C(=O)C=CC2=O)c([N+](=O)[O-])c1, which fluorescence interference ratio is on record?
Answer: The fluorescence interference ratio was 0.622 (active).

Question: For CCOc1ccc(C(=O)Nc2cc3nn(-c4ccc(C)cc4)nc3cc2C)cc1[N+](=O)[O-], which fluorescence interference ratio is on record?
Answer: Its fluorescence interference ratio is 1.04.

Question: Which fluorescence interference ratio does the source give for O=C1/C(=C\c2cccc(C(F)(F)F)c2)SC(=S)N1c1ccccc1 here?
Answer: The fluorescence interference ratio was 1.08.

Question: For O=C1C2C3C=CC(C3)C2C(=O)N1/N=C\c1cccc(I)c1 (stereo unspecified), which fluorescence interference ratio is on record?
Answer: The fluorescence interference ratio was 0.959.

Question: For CCc1ccc(N2C(=O)/C(=C/c3cc(C)n(-c4cccnc4)c3C)C(=O)NC2=S)cc1, which fluorescence interference ratio is on record?
Answer: Its fluorescence interference ratio is 1.1.

Question: With CN(C(=O)COc1ccc2ccccc2c1)c1ccccc1 as the molecule, how does the fluorescence interference ratio read?
Answer: Its fluorescence interference ratio is 1.02.

Question: Which fluorescence interference ratio does the source give for COc1ccc(N(CC(=O)Nc2ccc(C(C)C)cc2)S(=O)(=O)c2ccc(C)cc2)c(OC)c1 here?
Answer: The fluorescence interference ratio was 1.04.

Question: Which fluorescence interference ratio does the source give for Cc1cc(C)c(C(O)=Cc2nc3ccccc3[nH]c2=O)c(C)c1 here?
Answer: Its fluorescence interference ratio is 1.05.

Question: For CCC(=O)NC(N)=Nc1nc(C)c2cc(C)cc(C)c2n1, which fluorescence interference ratio is on record?
Answer: Its fluorescence interference ratio is 1.11.

Question: With COc1ccc(C(=O)Nc2ccccc2)cc1NC(=O)C(C)Oc1ccccc1 (stereo unspecified) as the molecule, how does the fluorescence interference ratio read?
Answer: Its fluorescence interference ratio is 0.898.

Question: Which fluorescence interference ratio does the source give for COc1cc(/C=C2/SC(=S)N(c3c(C)n(C)n(-c4ccccc4)c3=O)C2=O)c([N+](=O)[O-])cc1OC here?
Answer: Its fluorescence interference ratio is 0.991.

Question: For O=C(Nc1ccc(Oc2ccccc2)cc1)c1ccco1, which fluorescence interference ratio is on record?
Answer: The fluorescence interference ratio was 0.978.

Question: Which fluorescence interference ratio does the source give for Cc1nn(-c2ccc(I)cc2)c(C)c1-c1cccc([N+](=O)[O-])c1 here?
Answer: Its fluorescence interference ratio is 0.947.

Question: For O=C(c1ccc(S(=O)(=O)N2CCOCC2)cc1)N1CCN(c2ccccc2)CC1, which fluorescence interference ratio is on record?
Answer: The fluorescence interference ratio was 0.907.

Question: For Cc1cccc(N=C2NC(=O)/C(=C\c3ccc([N+](=O)[O-])cc3)S2)c1C, which fluorescence interference ratio is on record?
Answer: Its fluorescence interference ratio is 0.748 (active).

Question: With O=C(Nc1ccncc1)c1cc2ccccc2o1 as the molecule, how does the fluorescence interference ratio read?
Answer: The fluorescence interference ratio was 0.446 (active).

Question: For S=C(Nc1ccccc1)Nc1ccccc1NC(=S)Nc1ccccc1, which fluorescence interference ratio is on record?
Answer: Its fluorescence interference ratio is 1.03.

Question: For CC(=O)Nc1ccc(N2C(=O)C3C4CC(=O)C(c5ccccc54)C3C2=O)cc1 (stereo unspecified), which fluorescence interference ratio is on record?
Answer: The fluorescence interference ratio was 0.654 (active).

Question: For COc1ccccc1C(=O)N=Nc1c(O)n(C)c2ccccc12, which fluorescence interference ratio is on record?
Answer: The fluorescence interference ratio was 1.03.

Question: Which fluorescence interference ratio does the source give for COc1ccc(N2C(=O)C3C4C=CC(C4=C(C)C)C3C2=O)c([N+](=O)[O-])c1 (stereo unspecified) here?
Answer: The fluorescence interference ratio was 0.887.

Question: For C=C(C)Cn1c(-c2ccc([N+](=O)[O-])cc2)n[nH]c1=S, which fluorescence interference ratio is on record?
Answer: Its fluorescence interference ratio is 1.03.

Question: Which fluorescence interference ratio does the source give for CCOC(=O)c1ccc(NC(=O)c2ccccc2OC)cc1 here?
Answer: Its fluorescence interference ratio is 0.661 (active).

Question: Which fluorescence interference ratio does the source give for CCC(=O)Nc1ccc(-c2nc3ccccc3o2)cc1 here?
Answer: Its fluorescence interference ratio is 0.946.

Question: With CP(=O)(c1ccc(C(N)=O)cc1)c1ccc(C(N)=O)cc1 as the molecule, how does the fluorescence interference ratio read?
Answer: The fluorescence interference ratio was 1.06.

Question: With CCOc1ccccc1NC(=O)/C=C/c1ccc(Cl)cc1 as the molecule, how does the fluorescence interference ratio read?
Answer: Its fluorescence interference ratio is 1.34 (active).

Question: For O=Cc1ccc(/C=C2/SC(=S)N(c3cccc(Cl)c3)C2=O)cc1, which fluorescence interference ratio is on record?
Answer: The fluorescence interference ratio was 1.1.

Question: For O=C(/C=C/c1cc2c(cc1Br)OCO2)c1ccc(Cl)cc1, which fluorescence interference ratio is on record?
Answer: The fluorescence interference ratio was 1.06.

Question: With Cc1ccc(C2Nc3ccccc3C(=O)N2c2ccccc2)cc1 (stereo unspecified) as the molecule, how does the fluorescence interference ratio read?
Answer: The fluorescence interference ratio was 0.912.

Question: Which fluorescence interference ratio does the source give for O=C(NC(=S)Nc1ccc2oc(-c3ccc(Br)cc3)nc2c1)c1ccco1 here?
Answer: Its fluorescence interference ratio is 1.09.

Question: For COc1ccc(N=Cc2sccc2C)c([N+](=O)[O-])c1, which fluorescence interference ratio is on record?
Answer: The fluorescence interference ratio was 1.02.

Question: For CCOC(=O)CSc1nnc(-c2cccc(Br)c2)o1, which fluorescence interference ratio is on record?
Answer: The fluorescence interference ratio was 1.15.

Question: With O=C(NCC1OCCc2ccccc21)C(c1ccccc1)c1ccccc1 (stereo unspecified) as the molecule, how does the fluorescence interference ratio read?
Answer: Its fluorescence interference ratio is 1.08.

Question: Which fluorescence interference ratio does the source give for CCCCOC(=O)CCN1C(=O)/C(=C/c2ccc3c(c2)OCO3)SC1=S here?
Answer: The fluorescence interference ratio was 0.998.

Question: For CC12OC3(CCCCC3)C(C)(OC13CCCCC3)O2, which fluorescence interference ratio is on record?
Answer: The fluorescence interference ratio was 0.781 (active).

Question: With O=C(Nc1ccc2oc(-c3cccc(Cl)c3Cl)nc2c1)c1ccccc1[N+](=O)[O-] as the molecule, how does the fluorescence interference ratio read?
Answer: The fluorescence interference ratio was 1.11.

Question: For CCc1ccccc1NC(=O)/C(=C/c1ccccc1)c1ccccc1, which fluorescence interference ratio is on record?
Answer: Its fluorescence interference ratio is 0.606 (active).

Question: With CCOC(=O)c1ccccc1NC(=O)/C(=C/c1cccc([N+](=O)[O-])c1)NC(=O)c1ccccc1 as the molecule, how does the fluorescence interference ratio read?
Answer: The fluorescence interference ratio was 1.01.

Question: For CNC(=O)C1CC(=O)N(c2ccc(F)cc2)C1 (stereo unspecified), which fluorescence interference ratio is on record?
Answer: The fluorescence interference ratio was 1.11.

Question: For O=C(Cc1ccc(Cl)cc1)Nc1nccs1, which fluorescence interference ratio is on record?
Answer: Its fluorescence interference ratio is 0.993.

Question: With O=C(/C=C/c1ccccc1)NC(=S)Nc1ccc([N+](=O)[O-])cc1 as the molecule, how does the fluorescence interference ratio read?
Answer: Its fluorescence interference ratio is 1.02.

Question: Which fluorescence interference ratio does the source give for COc1ccc(Br)cc1C(=O)Nc1cccc(-c2nc3ccccc3[nH]2)c1 here?
Answer: Its fluorescence interference ratio is 0.978.

Question: Which fluorescence interference ratio does the source give for Cc1ccc(S(=O)(=O)N2CCN(Cc3ccc(F)cc3)CC2)cc1 here?
Answer: The fluorescence interference ratio was 0.977.

Question: For CC(=O)c1ccc(NC(=O)c2c(Cl)cccc2Cl)cc1, which fluorescence interference ratio is on record?
Answer: The fluorescence interference ratio was 1.03.

Question: Which fluorescence interference ratio does the source give for CS(=O)(=O)N1CCN(C(=O)Cc2ccccc2)CC1 here?
Answer: Its fluorescence interference ratio is 0.765 (active).

Question: For COc1ccc(C2=NN(C(C)=O)C(c3ccccc3)C2)cc1 (stereo unspecified), which fluorescence interference ratio is on record?
Answer: Its fluorescence interference ratio is 1.05.

Question: For Cc1cc(C(=O)N2CCN(c3cccc(Cl)c3)CC2)ccc1[N+](=O)[O-], which fluorescence interference ratio is on record?
Answer: The fluorescence interference ratio was 0.957.

Question: With O=C1NC(=Nc2cccc(O)c2)S/C1=C\c1cccc(O)c1 as the molecule, how does the fluorescence interference ratio read?
Answer: The fluorescence interference ratio was 0.898.

Question: For CCOC(=O)c1[nH]c(=O)[nH]c1CSc1nccn1C, which fluorescence interference ratio is on record?
Answer: The fluorescence interference ratio was 1.03.

Question: Which fluorescence interference ratio does the source give for COc1ccccc1CN1CCN(C(=O)c2ccc([N+](=O)[O-])cc2)CC1 here?
Answer: Its fluorescence interference ratio is 1.03.

Question: With COc1ccc(/C=C2\C(=O)NC(=S)N(c3ccc(Br)cc3)C2=O)cc1 as the molecule, how does the fluorescence interference ratio read?
Answer: Its fluorescence interference ratio is 1.05.

Question: For CC(C)Oc1ccc(/C=C(/NC(=O)c2ccccc2)C(=O)Nc2ccccc2)cc1, which fluorescence interference ratio is on record?
Answer: Its fluorescence interference ratio is 1.01.

Question: Which fluorescence interference ratio does the source give for CC(=O)COc1ccc2c(-c3ccccc3)cc(=O)oc2c1 here?
Answer: The fluorescence interference ratio was 0.969.

Question: For O=C(Nc1ccc(Cl)cc1C(O)c1ccccc1)c1cnn2c1NC(c1ccccc1)CC2C(F)(F)F (stereo unspecified), which fluorescence interference ratio is on record?
Answer: Its fluorescence interference ratio is 0.956.
